{"source": "PubChem BioAssay (NCATS)", "note": "“And” between values parts separate entries of the source, which are not always exact repeats. Equal entries are not always repeated. Results filed as inconclusive are left out. Unmarked numbers belong to inactive results. The source made the active and inactive calls. The call rests on the fitted dose curve; in most records, active means well fitted inhibition curve with a large enough effect; inconclusive means small, poorly fitted or top-dose-only effect; inactive means flat fitted curve, though single readings scatter. On the % scale 0 is the no-effect control and ±100 the full control effect; potency means the concentration at half of the fitted maximal effect.", "data": [{"test": "P-glycoprotein substrates identified in KB-8-5-11 adenocarcinoma cell line, qHTS therapeutic library screen (AID 1346987); further: nearly all actives have a fitted effect of over 65% in size", "conditions": "KB-8-5-11 (P-gp overexpressing) viability, CellTiter-Glo, 72 h; series mostly up to 44.5 µM; activity change, negative = cytotoxicity: at the top concentration", "procedure,_shortened": "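In this qHTS, P-gp-rich KB-8-5-11 cells received library compounds across a concentration range. Viability was quantified by luminescence after 72 h at 37 degree C.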", "values": [{"smiles": "COC(=O)N[C@H](C(=O)N1CCC[C@@H]1c1ncc(-c2ccc(-c3ccc(-c4cnc([C@@H]5CCCN5C(=O)[C@@H](NC(=O)OC)C(C)C)[nH]4)cc3)cc2)[nH]1)C(C)C", "activity change, negative = cytotoxicity": "-2.51%"}, {"smiles": "CC(C)(C)Cn1c(N)nc2ccc(-c3[nH]c(C(C)(C)C)nc3-c3ccc(F)cc3)nc21", "Potency": "20.9 µM (active) and 23.1 µM (active)"}, {"smiles": "CN(C)c1cc(NC(=O)CNC(C)(C)C)c(O)c2c1C[C@@H]1C[C@H]3[C@H](N(C)C)C(=O)C(C(N)=O)=C(O)[C@@]3(O)C(=O)C1=C2O", "activity change, negative = cytotoxicity": "5.39%"}, {"smiles": "COc1ccc(-n2c(C)c([N+](=O)[O-])c3ccc(O)cc32)cc1", "activity change, negative = cytotoxicity": "2.7%"}, {"smiles": "CN1C[C@H]2c3ccccc3Oc3ccc(Cl)cc3[C@@H]2C1", "activity change, negative = cytotoxicity": "-17%"}, {"smiles": "CC(=Cc1ccccc1)C=C1SC(=S)N(CC(=O)O)C1=O", "outcome": "inactive"}, {"smiles": "O=C1NC(=O)C(=Cc2ccc3nccnc3c2)S1", "activity change, negative = cytotoxicity": "-6.84% [at 17.3 µM]"}, {"smiles": "O=C(NCc1ccccc1)c1csc(Nc2ccncn2)n1", "activity change, negative = cytotoxicity": "-2.97%"}, {"smiles": "COc1ccc(-c2oc3c(CC=C(C)C)c(OC4O[C@H](CO)[C@@H](O)[C@H](O)[C@@H]4O)cc(O)c3c(=O)c2OC2O[C@@H](C)[C@H](O)[C@@H](O)[C@@H]2O)cc1", "note": "(stereo partly drawn)", "Potency": "23.5 µM (active)"}, {"smiles": "C[C@@H]1CCN(C(=O)CC#N)C[C@H]1N(C)c1ncnc2[nH]ccc12", "activity change, negative = cytotoxicity": "-10.4%"}, {"smiles": "O=C(NOCC(O)CO)c1cc(Br)c(F)c(F)c1Nc1ccc(I)cc1F", "note": "(stereo not drawn)", "activity change, negative = cytotoxicity": "-21.3%"}, {"smiles": "Oc1ccc(C2=Cc3ccc(O)cc3OC2)cc1", "Potency": "9.35 µM (active) and 6.51 µM (active)"}, {"smiles": "CC(C)(C)OC(=O)N[C@H]1CCCCCC=C[C@@H]2C[C@@]2(C(=O)NS(=O)(=O)C2CC2)NC(=O)[C@@H]2C[C@@H](OC(=O)N3Cc4cccc(F)c4C3)CN2C1=O", "activity change, negative = cytotoxicity": "5.97%"}, {"smiles": "O=C1c2ccccc2-[n+]2ccc3c([nH]c4ccccc43)c21", "Potency": "3.32 µM (active)"}, {"smiles": "Cc1ccn(-c2ccc(-c3ncco3)cc2)c(=O)c1-c1ccc2nc(N)ncc2c1", "Potency": "inactive"}, {"smiles": "CN1[C@@H]2CCC[C@@H]1CC(NC(=O)c1nn(C)c3ccccc13)C2", "note": "(stereo partly drawn)", "activity change, negative = cytotoxicity": "-10.4%"}, {"smiles": "CNC(=O)c1ccccc1Sc1ccc2c(C=Cc3ccccn3)n[nH]c2c1", "Potency": "4.18 µM (active)"}, {"smiles": "c1cc(-c2sc(-c3ccncc3)c(-c3ccncc3)c2-c2ccncc2)ccn1", "outcome": "inactive"}, {"smiles": "CC(=O)Oc1cc2c(s1)CCN(C(C(=O)C1CC1)c1ccccc1F)C2", "note": "(stereo not drawn)", "activity change, negative = cytotoxicity": "-0.369%"}, {"smiles": "O=C1NC(=O)C(=Cc2ccc3c(c2)OC(F)(F)O3)S1", "activity change, negative = cytotoxicity": "-15.6%"}, {"smiles": "O=C(O)c1c(Cl)c(Cl)c(Cl)c(Cl)c1-c1c2cc(I)c(=O)c(I)c-2oc2c(I)c(O)c(I)cc12", "activity change, negative = cytotoxicity": "-25.4%"}, {"smiles": "CCn1c(C(=O)N(C2CC2)C2CC2)cc2c3c(ncn3C)c(Nc3cc(C)n(C)n3)nc21", "activity change, negative = cytotoxicity": "-7.78%"}, {"smiles": "COc1ccc(C2Sc3ccccc3N(CCN(C)C)C(=O)C2OC(C)=O)cc1", "note": "(stereo not drawn)", "outcome": "inactive"}, {"smiles": "CN[C@@H](C)C(=O)N[C@H]1CN(C(=O)CC(C)C)CC[C@H]2CC[C@@H](C(=O)NC(c3ccccc3)c3ccccc3)N2C1=O", "Potency": "inactive"}, {"smiles": "CC=CCC=CCCC(=O)[C@H]1O[C@@H]1C(N)=O", "outcome": "inactive"}, {"smiles": "CC(C)C(=O)Nc1ncc(-c2cc(C(F)F)nn2-c2c(Cl)cccc2Cl)s1", "Potency": "23.1 µM (active)"}, {"smiles": "CC1(C)CCC2=C(O1)c1ccccc1C(=O)C2=O", "activity change, negative = cytotoxicity": "-10.5%"}, {"smiles": "CC(C)C(C)C=CC(C)C1CCC2C3=CC=C4CC(O)CCC4(C)C3CCC21C", "note": "(stereo not drawn)", "outcome": "inactive"}, {"smiles": "NS(=O)(=O)c1ccc(NC2=CC(=O)c3ccccc3C2=O)cc1", "activity change, negative = cytotoxicity": "-22.4%"}, {"smiles": "COc1ccc2c3c1OC1C[C@@H](O)C=C[C@@]31CCN(C)C2", "note": "(stereo partly drawn)", "outcome": "inactive"}, {"smiles": "O=C(OCC#CCSc1nnc(-c2cccc3ccccc23)o1)c1cc2ccccc2s1", "activity change, negative = cytotoxicity": "5.09%"}, {"smiles": "CC(=O)OC1C(C)OC(Oc2c(-c3ccc(O)cc3)oc3cc(O)cc(O)c3c2=O)C(O)C1OC(C)=O", "note": "(stereo not drawn)", "outcome": "inactive"}, {"smiles": "COCCOC(=O)C1=C(C)NC2=C(C(=O)CC(c3ccccc3OC)C2)C1c1cccc(O)c1", "note": "(stereo not drawn)", "Potency": "inactive"}]}]}
